Drawing on ChEMBL document CHEMBL1201862, “PubChem BioAssay data set” (2004), this text covers Potency for 108 molecules.

Hit rate of the full screen: of about 400,000 compounds, about 2,100 (0.53%) were called active. Not shown: some 14% with an inconclusive outcome. How the calls were made is not given here. The sample as a whole holds a higher share of actives than the screen did.

The target in this experiment is Ataxin-2 (Homo sapiens) (UniProt Q99700). Description: qHTS for Inhibitors of ATXN expression. The class given is functional. (Quantitative high-throughput screening tests each substance at several concentrations.)
Sequence of Ataxin-2 (Homo sapiens) (Q99700 whole entry): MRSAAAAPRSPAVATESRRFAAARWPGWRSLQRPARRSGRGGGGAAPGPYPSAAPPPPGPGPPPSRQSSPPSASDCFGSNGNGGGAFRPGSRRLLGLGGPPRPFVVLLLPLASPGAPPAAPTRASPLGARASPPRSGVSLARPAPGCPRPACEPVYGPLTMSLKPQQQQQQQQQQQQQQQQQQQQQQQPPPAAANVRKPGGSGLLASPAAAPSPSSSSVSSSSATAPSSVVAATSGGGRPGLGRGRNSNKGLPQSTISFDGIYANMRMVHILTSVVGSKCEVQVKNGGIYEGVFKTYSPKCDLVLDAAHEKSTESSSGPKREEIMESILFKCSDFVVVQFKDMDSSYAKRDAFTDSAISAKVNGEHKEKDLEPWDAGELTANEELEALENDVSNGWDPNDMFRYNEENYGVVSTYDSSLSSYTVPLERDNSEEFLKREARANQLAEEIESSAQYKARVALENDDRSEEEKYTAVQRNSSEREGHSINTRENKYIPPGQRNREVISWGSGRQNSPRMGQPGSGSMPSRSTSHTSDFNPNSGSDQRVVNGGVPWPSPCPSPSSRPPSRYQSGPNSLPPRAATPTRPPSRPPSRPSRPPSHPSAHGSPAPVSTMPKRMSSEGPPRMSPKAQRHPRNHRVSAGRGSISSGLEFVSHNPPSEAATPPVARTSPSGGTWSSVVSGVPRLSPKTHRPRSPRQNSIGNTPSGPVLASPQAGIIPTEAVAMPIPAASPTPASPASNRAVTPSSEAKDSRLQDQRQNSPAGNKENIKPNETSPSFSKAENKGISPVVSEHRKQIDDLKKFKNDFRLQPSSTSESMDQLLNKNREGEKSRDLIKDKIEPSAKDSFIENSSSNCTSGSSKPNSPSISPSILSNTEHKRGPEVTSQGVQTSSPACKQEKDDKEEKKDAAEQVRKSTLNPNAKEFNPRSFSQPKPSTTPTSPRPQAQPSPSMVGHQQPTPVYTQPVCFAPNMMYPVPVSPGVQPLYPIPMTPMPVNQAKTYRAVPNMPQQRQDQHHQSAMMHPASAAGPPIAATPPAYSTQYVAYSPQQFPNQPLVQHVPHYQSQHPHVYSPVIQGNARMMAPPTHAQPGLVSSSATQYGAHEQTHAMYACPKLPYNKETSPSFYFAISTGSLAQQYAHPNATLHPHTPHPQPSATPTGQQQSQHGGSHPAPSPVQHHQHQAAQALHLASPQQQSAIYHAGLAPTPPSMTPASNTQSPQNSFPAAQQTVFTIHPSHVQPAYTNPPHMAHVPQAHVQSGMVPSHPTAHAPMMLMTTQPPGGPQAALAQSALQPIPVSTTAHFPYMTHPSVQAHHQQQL
As to `CCN(CC)C(=O)CSc1nc(-c2ccccc2)ccc1C#N`, the Potency entry is “inactive”. Then `CC(C)C(NC(=O)C1CCCCC1)C(=O)NC1CCCC(C)C1C` (stereo not drawn), with “inactive”. Then `CCN(Cc1ccncc1)C(=S)Nc1ccccc1C`, with “inactive”; and `Cc1cc(-n2c(=O)c(C#N)cc3c(=O)n4ccccc4nc32)no1`, with “inactive”; and `COc1ccc(Cl)cc1NC(=O)COC(=O)c1ccc(C)o1`, with “inactive”. Turning to `COc1cc(/C=C2\CCc3c2nc2ccccc2c3C(=O)O)cc(OC)c1OC`, the Potency entry was “inactive”. Regarding `O=C(NC(c1ccc(F)cc1)c1ccc2ccccc2n1)C1CCN(CCOc2ccc(Cl)cc2Cl)CC1` (stereo not drawn), the Potency is 22.4 µM (active). Consider `Cc1ccc(Nc2nc(-c3ccccc3)c(CC(=O)O)s2)cc1`, for which the Potency entry was “inactive”. With `CN(C(=S)NC(=O)C12CC3CC(CC(C3)C1)C2)c1ccc(O)cc1`, the Potency result is “inactive”. Then `O=S(=O)(Nc1cccc(-c2nc3cccnc3s2)c1)c1ccc2c(c1)CCCC2`, with “inactive”. With `Cc1ccc(C2C=C(c3ccc(F)cc3)Nc3nc(CCCO)nn32)cc1` (stereo not drawn), the Potency entry is “inactive”. As to `CCCCc1c(-c2ccc(OC)cc2)ncn1CCc1ccccc1OC`, the Potency is 39.8 µM (active).

Take `Cc1ccc(OCC(=O)Nc2ccc(CN3CCOCC3)cc2)cc1C`: the Potency result is “inactive”. With `CNC(=S)N/N=C(\C)c1ccc2c(c1)OCO2`, the Potency is 44.7 µM (active).

Turning to `CC1CCc2nc(/C(C#N)=C/c3cccnc3)sc2C1` (stereo not drawn), the Potency entry was “inactive”.

Turning to `Cn1c(O)nnc1-c1cccc(Br)c1`, the Potency result is “inactive”. With `Cc1ccc(S(=O)(=O)N2CCN(C(=O)c3cc(S(=O)(=O)N4CCOCC4)c(Cl)cc3Cl)CC2)cc1`, the Potency result was “inactive”. Then `COc1ccc(CCNC(=O)c2ccc(CSc3ccccc3)o2)cc1`, with “inactive”; and `O=[N+]([O-])c1cc(S(=O)(=O)N2CCCCCC2)ccc1Cl`, with 42.3 µM (active). As to `CC(C)C1OC2(C)OC(=N)C1(C#N)C(C#N)(C#N)C2c1ccccc1` (stereo not drawn), the Potency entry was “inactive”. As to `Cn1cc(/C=C2\SC(=S)N(NC(=O)c3ccccc3)C2=O)c2ccccc21`, the Potency entry is “inactive”. Regarding `Oc1ccc(/C=C/c2ccc3cccc(O)c3n2)cc1Br`, the Potency entry is “inactive”. As to `CCCCc1c(-c2ccccc2OC)ncn1CCc1ccc(OC)cc1`, the Potency was 39.8 µM (active). Then `FC(F)(F)c1ccccc1C1=CC(c2ccccc2)n2ncnc2N1` (stereo not drawn), with “inactive”; and `O=C(Oc1cccc2ccccc12)C1CC1`, with “inactive”. The result for `COc1c(C)cc(S(=O)(=O)NCc2ccco2)c(C)c1C` reads “inactive”; that for `COc1ccccc1CNC(=O)Cc1cc(O)nc(O)n1`, “inactive”. Then `CCOc1ccccc1CNC(=O)C1CCN(c2nnc(C)c3c(C)n(-c4ccc(C)cc4)nc23)CC1`, with 35.5 µM (active); and `CC(=O)c1c(C)[nH]c(C(=O)COC(=O)COc2ccccc2F)c1C`, with “inactive”.

Regarding `C/C(=N\NC(=O)Cc1csc(N2CCOCC2)n1)c1ccc(Cl)c(Cl)c1`, the Potency entry is “inactive”. In the case of `O=c1oc2ccccc2cc1-c1nc2c(s1)CCc1ccccc1-2`, the Potency result was “inactive”. Regarding `O=C(c1ccccn1)N(c1ccccc1)C1(C(=O)NC2CCCCC2)CCCCC1`, the Potency result is “inactive”. For the molecule `CCCCCCn1c(=O)n2n(c1=O)[C@@H]1CN(S(=O)(=O)c3ccc(C)cc3)C[C@]1(O)[C@@H](OC(=O)NCc1ccccc1F)C2`, the Potency was 35.5 µM (active). The result for `O=[N+]([O-])c1ccc(C2=CSC3=NCCN23)cc1` reads “inactive”; that for `CCOC(=O)c1cnc2ccc3ccccc3c2c1O`, “inactive”. On to `O=S(=O)(c1cc(Cl)ccc1Cl)N1CCN(c2ccccn2)CC1`, for which the Potency entry is “inactive”. Then `CC1(C)C=Cc2c(c3c(c4c(=O)c(-c5ccc(O)cc5)coc24)OC(C)(C)CC3)O1`, with 35.5 µM (active). For the molecule `Cc1ccc2[nH]c(SCC(=O)c3ccc(O)cc3O)nc2c1`, the Potency entry is “inactive”. The result for `c1ccc2c(-c3ccc(OCCN4CCCCC4)cc3)c(-c3ccsc3)sc2c1` reads 39.8 µM (active); that for `Cc1ccc(S(=O)(=O)c2cc3cc(Br)ccc3oc2=O)cc1`, “inactive”; that for `O=C(NCCO)Nc1ccc2nsnc2c1`, “inactive”.

With `Cc1ccc(CNC(=O)CS(=O)(=O)Cc2nc(-c3ccccc3F)oc2C)cc1`, the Potency entry is “inactive”. For the molecule `CC(C)c1ccc(C2C(C#N)=C(N)Oc3c2oc(CO)cc3=O)cc1` (stereo not drawn), the Potency entry was “inactive”. Take `O=C(N/N=C/c1ccc(N2CCOCC2)cc1)c1ccccc1NS(=O)(=O)c1cccs1`: the Potency entry is “inactive”. Regarding `O=C(CC1CCCCC1)NCc1nc(-c2ccccc2)no1`, the Potency result was “inactive”. With `Nc1c(C(=O)NCC2CCCO2)c2nc3ccccc3nc2n1-c1ccccc1` (stereo not drawn), the Potency result was “inactive”.

On to `Cc1cc(C(=O)COC(=O)Cc2c(F)cccc2Cl)c(C)n1C`, for which the Potency result is “inactive”. Consider `CCCc1nn(C)c(C(=O)Nc2cccc(CC)c2)c1Cl`, for which the Potency result was “inactive”. As to `Cc1ccc(N2C(=O)CC(Sc3nc4ccccc4o3)C2=O)cc1Cl` (stereo not drawn), the Potency was 39.8 µM (active). `Cc1cccn2c(=O)c3cc(C(=O)NCc4ccco4)c(=N)n(C4CCCCC4)c3nc12`: the Potency entry is “inactive”. For `O=C(Cn1[nH]c(=O)c2ccccc2c1=O)OCC(=O)c1ccc(F)c(F)c1`, the Potency entry was “inactive”. On to `CCOC(=O)c1ccc(-c2ccc(/C=N/NC(=O)c3cncc(Br)c3)o2)cc1`, for which the Potency result is “inactive”. Regarding `CC(=O)c1ccc(OCc2cc(C(=O)N3CCC(c4ccncc4)CC3)no2)cc1`, the Potency result was “inactive”.

As to `CCCCN(C)CC(O)Cn1cc(/C=C/C(=O)c2ccc(Br)cc2)c2ccccc21` (stereo not drawn), the Potency result was “inactive”. On to `O=C(O)c1ccc(NS(=O)(=O)c2ccc(N3CCCC3)c([N+](=O)[O-])c2)cc1`, for which the Potency result was “inactive”.

For `O=C(CC(=O)N/N=C/c1c(F)cccc1Cl)NCCc1ccccc1`, the Potency result is “inactive”.

As to `O=C(c1cccc(Cl)c1)N1CCC(N2CCC(C(=O)N3CCCC3)CC2)CC1`, the Potency is 8.91 µM (active). The result for `Cc1cccc(C(=O)NCC(=O)N2CC=C(c3ccccc3)CC2)c1` reads “inactive”; that for `CC(=O)c1ccc(NC(=O)CCCN2C(=O)/C(=C/C(C)=C/c3ccccc3)SC2=S)cc1`, 25.1 µM (active). Then `CCCCN1CCc2c(c3ccccc3n2Cc2ccccc2)C1`, with 28.2 µM (active); and `CN1C(=O)c2cccc(NCCCN3C(=O)c4ccccc4C3=O)c2C1=O`, with “inactive”. `CCCCC[C@@H](C)N1C[C@H](COCc2ccccc2)Oc2cc(N3CCC[C@@H]3CO)ccc2S1(=O)=O`: the Potency was 39.8 µM (active). As for `CC(C)(O)C#Cc1ncc(C(F)(F)F)cc1Cl`, the Potency result was “inactive”.

For the molecule `O=C(CN1C(=O)c2cccc3cccc1c23)Nc1ccccc1`, the Potency entry was “inactive”. Take `Cc1ccc(CNC(=O)c2c(Nc3c(C)cccc3C)sc(C(=O)c3ccccc3)c2N)cc1`: the Potency is 39.8 µM (active). On to `Cc1ccc2cc(CN(Cc3ccc(F)cc3)Cc3nnnn3C3CCCC3)c(O)nc2c1`, for which the Potency was 39.8 µM (active). For `COc1ccc(Cl)cc1C(=O)Nc1ccc2nc(Nc3cccc(Cl)c3)cc(C)c2c1`, the Potency entry was “inactive”. Take `C[C@H](NC(=O)c1ccc(Cl)cc1)C(=O)OCn1nnc2ccccc2c1=O`: the Potency is 8.91 µM (active). As for `NS(=O)(=O)c1ccc(CCN2C(=O)/C(=C\c3ccc(Cl)cc3)SC2=S)cc1`, the Potency is 17.8 µM (active). Consider `O=c1cc(-c2ccccc2)c2ccc(O)cc2o1`, for which the Potency entry was “inactive”. As to `Cc1c(N(C)S(=O)(=O)c2cc(C(=O)NCC3CCCO3)ccc2Cl)c(=O)n(-c2ccccc2)n1C` (stereo not drawn), the Potency entry was “inactive”. The result for `O=c1[nH]cc(/N=C/c2cc(Cl)cc(Cl)c2O)c(=O)[nH]1` reads “inactive”; that for `c1ccc(-c2nnc(SCC3CCCCO3)nc2-c2ccccc2)cc1` (stereo not drawn), “inactive”; that for `CC(=O)c1sc(NC(=O)CN2C(=O)C3CCCCC3C2=O)nc1-c1ccccc1` (stereo not drawn), “inactive”.

For the molecule `CC(C)(C)NCC(O)CON=C1c2ccccc2-c2ccccc21` (stereo not drawn), the Potency result was “inactive”. The result for `COC(=O)c1scc(C)c1S(=O)(=O)Nc1ccc(C)cc1` reads “inactive”; that for `O=C(C1=NN(c2ccccc2)C2C(=O)N(c3cccc(Cl)c3)C(=O)C12)c1ccccc1` (stereo not drawn), “inactive”; that for `COc1ccccc1CCC(=O)NNC(=O)Cn1nc(C)cc1C`, “inactive”.

Take `Cc1ccccc1Cn1c(CN2CCC(C(=O)NCc3cccnc3)CC2)cc2ccccc21`: the Potency was 31.6 µM (active).

For the molecule `CC1(Cc2cc(Cl)ccc2C(F)(F)F)C(=O)Nc2ccc(-c3ccc(F)c(Cl)c3)cc21` (stereo not drawn), the Potency is 28.2 µM (active).

In the case of `O=C(COc1coc(CN2CCc3ccccc32)cc1=O)N1CCCCC1`, the Potency entry was “inactive”. With `CC(NC(=O)OC(C)(C)C)C(=O)Oc1cc2oc(=O)cc(-c3ccccc3)c2cc1Cl` (stereo not drawn), the Potency entry is “inactive”. `Cc1ccc(/N=C/c2nc(/C=C/c3cccc([N+](=O)[O-])c3)oc2O)cc1`: the Potency is 39.8 µM (active). On to `O=C(c1ccccc1NS(=O)(=O)c1ccc([N+](=O)[O-])cc1[N+](=O)[O-])N1O[C@@H]2C=C[C@H]1C2`, for which the Potency is 22.4 µM (active). The result for `COc1cccc2c1C(=O)c1c(O)c3c(c(O)c1C2=O)CC(O)(C(C)=NNC(=O)c1ccc(Cl)c(Cl)c1)CC3OC1CC(N)C(O)C(C)O1` (stereo not drawn) reads 2.67 µM (active). For the molecule `CCCN(C(=O)c1cccc(S(=O)(=O)N2CCCc3ccccc32)c1)C1CCS(=O)(=O)C1` (stereo not drawn), the Potency result is “inactive”. As for `COc1ccc(C(=O)c2oc3ccccc3c2NC(=O)c2ccc(F)cc2)cc1`, the Potency entry is “inactive”. `CN(C)c1ccc(/C=C/c2cccc[n+]2[O-])cc1`: the Potency entry was “inactive”. As for `CCOC(=O)CN1N=C(c2ccc(Cl)cc2)CCC1=O`, the Potency entry was “inactive”. Consider `COCCN(Cc1ccccc1)C(=O)c1ccc(C(=O)c2ccccc2)cc1`, for which the Potency entry was “inactive”.

Consider `COc1ccccc1NC(=O)c1sc2nc(C)cc(C)c2c1N`, for which the Potency entry is “inactive”. As to `Cc1ccc(F)c([C@H]2[C@H]3C=CC[C@@H](C)[C@@H]3C(=O)N2Cc2ccccc2)c1`, the Potency was 39.8 µM (active). On to `NC(=NOC(=O)Cc1ccccc1[N+](=O)[O-])c1cccc(Br)c1`, for which the Potency entry is “inactive”.

Turning to `Cc1cc2nc3ccc(N(C)C)cc3nc2cc1N`, the Potency was 25.1 µM (active). Then `COc1ccc(CNC(=O)COC(=O)c2ccc(OCC3CCCO3)cc2)cc1` (stereo not drawn), with “inactive”; and `CCN(CC)CCNC(=O)CSc1c2c(nc3cc(Cl)ccc13)CCCC2`, with 35.5 µM (active); and `O=C1c2cccc3c(O)ccc(c23)C(=O)N1Cc1ccco1`, with “inactive”. Then `COCc1cc(O)nc(SCCS(=O)(=O)c2ccc(Cl)cc2Cl)n1`, with 11.2 µM (active); and `COc1cc(N=Nc2cccc(S(N)(=O)=O)c2)c2ccccc2c1N`, with 35.5 µM (active); and `Cc1onc(-c2c(Cl)cccc2Cl)c1C(=O)NNC(=O)c1c(-c2c(Cl)cccc2Cl)noc1C`, with “inactive”. Turning to `CCN1CCN(c2nc3c(C)cccn3c(=O)c2/C=C(\C#N)C(=O)NC)CC1`, the Potency result was “inactive”.

For the molecule `CCOc1ccc2nc(C)cc(Nc3cccc([N+](=O)[O-])c3)c2c1`, the Potency is 39.8 µM (active). Then `Cc1c(C(=O)/C=C/N(C)C)nnn1-c1ccc(Cl)cc1C#N`, with “inactive”; and `CN(C)c1ccc(C=Cc2nccc3ccccc23)cc1`, with “inactive”; and `Cc1ccc(Cn2c(=O)c3c(ncn3C)n(C)c2=O)cc1`, with “inactive”. For `Cn1c(-c2c(N)n(-c3ccccc3)c3nc4ccccc4nc23)nc2ccccc21`, the Potency result is “inactive”. As to `N=c1oc2cc(O)ccc2cc1C(=O)Nc1nc2ccccc2s1`, the Potency result was “inactive”. `O=C(Cn1sc2ccccc2c1=O)Nc1ccc(F)cc1`: the Potency was 31.6 µM (active).
